The results in this text go back to PubChem BioAssay (EPA / NIEHS).

The nature of assay [1]: ATG_TCF_b_cat_CIS: Attagene CIS-FACTORIAL HepG2 Assay for human T-Cell-Factor with beta-catenin (TCF/b-cat) (AID 2282965). To be noted: HepG2 TCF/beta-catenin cis-reporter transcription, actives raise or lower the signal. In outline: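 HepG2 cells transiently transfected with cis-promoter-driven multiplexed reporter units; reporter mRNA measured 24 h after dosing by RT-PCR, FAM labelling, HpaI digestion and capillary electrophoresis. Bidirectional fitting relative to DMSO baseline.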

A short description of assay [2]: ATG_TAL_CIS: Attagene CIS-FACTORIAL HepG2 Assay for human TAL Basal Promoter (AID 2282966).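 Further: background control endpoint measuring basal TAL promoter reporter mRNA not a specific factor.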 To be noted: HepG2 Attagene cis-factorial TAL promoter reporter; actives raise or lower the signal. In a few lines: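 Background-control endpoint: basal TAL promoter reporter transcripts in transiently transfected HepG2, measured 24 h after dosing. Read-out by RT-PCR with fluorescent primer extension and capillary electrophoresis; gain or loss of signal fitted relative to DMSO.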

The nature of assay [3]: ATG_TGFb_CIS: Attagene CIS-FACTORIAL HepG2 Assay for human Transforming Growth Factor (TGF) (AID 2282967). To be noted: HepG2 Attagene CIS TGFb reporter, mRNA transcription; actives raise or lower the signal. In a few lines:
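Readout: fluorescently labeled reporter cDNA fragments resolved by capillary electrophoresis after RT-PCR. Transfected HepG2 cells dosed for 24 h; endogenous TF activity at TGFB1-linked cis element; gain or loss fitted relative to DMSO.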

Assay [4] in a line: ATG_VDRE_CIS: Attagene CIS-FACTORIAL HepG2 Assay for human Vitamin D Receptor Element (VDRE) (AID 2282968). The conditions noted are these: HepG2 VDRE cis-reporter transcription, actives raise or lower the signal. In a few lines: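 Transient MRTU transfection of HepG2, 24 h compound exposure. Readout: reporter transcripts via RT-PCR and capillary electrophoresis, fluorescence. Bidirectional fit vs DMSO.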

The target in assay [5] is X-box-binding protein 1 (Homo sapiens) (UniProt P17861). Nature of the assay: ATG_Xbp1_CIS: Attagene CIS-FACTORIAL HepG2 Assay for human X-box Binding Protein 1 (XBP1) (AID 2282972). The conditions noted are these: HepG2 XBP1 cis-element reporter, Attagene multiplex; actives raise or lower the signal. In outline: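 Human hepatoma HepG2, cis-element reporter system, 24 h treatment; mRNA quantified by RT-PCR/CE fluorescence; fit relative to DMSO.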
X-box-binding protein 1 (Homo sapiens), sequence (P17861 whole entry, looked up): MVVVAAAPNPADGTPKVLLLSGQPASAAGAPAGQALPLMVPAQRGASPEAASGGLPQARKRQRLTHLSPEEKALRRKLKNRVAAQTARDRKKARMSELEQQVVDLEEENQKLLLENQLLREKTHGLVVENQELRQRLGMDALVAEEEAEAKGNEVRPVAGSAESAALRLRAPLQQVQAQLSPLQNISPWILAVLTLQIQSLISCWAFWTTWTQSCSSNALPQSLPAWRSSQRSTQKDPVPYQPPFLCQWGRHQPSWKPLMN

In assay [6] the target is Nuclear receptor subfamily 1 group I member 3 (Homo sapiens) (UniProt Q14994). Nature of the assay: ATG_CAR_TRANS: Attagene TRANS-FACTORIAL HepG2 Assay for human Constitutive Androstane Receptor (CAR) (AID 2282969; active means hit-call score of the fitted dose curve at least 0.9, where 1 is the maximum;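 further: activators raise reporter mRNA above DMSO so AC50 marks induction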). The conditions noted are these: HepG2 Attagene TRANS-FACTORIAL CAR reporter. In a few lines: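 Transiently transfected HepG2, multiplex TRANS reporters (CAR-Gal4 chimera driving GAL4-UAS reporter). 24 h dosing. Readout: reporter transcript by RT-PCR + capillary electrophoresis, fluorescence intensity; positive direction vs DMSO.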
Nuclear receptor subfamily 1 group I member 3 (Homo sapiens), sequence (Q14994 whole entry, looked up, the tested form may be a part): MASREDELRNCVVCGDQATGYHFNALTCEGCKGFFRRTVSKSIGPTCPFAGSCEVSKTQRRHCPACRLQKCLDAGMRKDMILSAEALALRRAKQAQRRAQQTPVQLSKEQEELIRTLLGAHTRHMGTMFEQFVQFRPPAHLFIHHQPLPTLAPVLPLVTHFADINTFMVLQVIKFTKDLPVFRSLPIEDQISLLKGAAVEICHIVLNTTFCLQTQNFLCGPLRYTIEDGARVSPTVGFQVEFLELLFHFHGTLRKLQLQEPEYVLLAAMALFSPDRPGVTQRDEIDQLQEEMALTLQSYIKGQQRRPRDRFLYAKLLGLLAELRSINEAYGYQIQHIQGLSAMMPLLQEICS

Assay [7] has as its target Estrogen receptor (Homo sapiens) (UniProt P03372). Nature of the assay: ATG_ERa_TRANS: Attagene TRANS-FACTORIAL HepG2 Assay for human Estrogen Receptor alpha (ERa) (AID 2282970; active means hit-call score of the fitted dose curve at least 0.9, where 1 is the maximum). To be noted: HepG2 Attagene TRANS ERa GAL4 reporter, mRNA. In outline: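 Reporter transcripts were measured 24 h after dosing by RT-PCR with fluorescent primer extension and capillary electrophoresis. The system is transiently transfected HepG2 expressing exogenous NR-Gal4 chimeras driving GAL4-UAS reporters; DMSO is the baseline.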

Assay [8] in a line: ATG_M_19_TRANS: Attagene TRANS-FACTORIAL HepG2 Assay for M19 Transcription Factor (Internal Marker) (AID 2282974; active means hit-call score of the fitted dose curve at least 0.9, where 1 is the maximum). To be noted: HepG2 Attagene TRANS-FACTORIAL M19 internal marker reporter. In a few lines:
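Using RT-PCR and capillary electrophoresis, reporter mRNA from transiently transfected human HepG2 cells was quantified following 24 h exposure; activity was fitted in the positive direction against DMSO.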

Assay [9] is described as follows: ATG_GAL4_TRANS: Attagene TRANS-FACTORIAL HepG2 Assay for GAL4 (Internal Marker) (AID 2282976; active means hit-call score of the fitted dose curve at least 0.9, where 1 is the maximum). To be noted: HepG2 Attagene TRANS GAL4 internal marker reporter. In a few lines: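 In transfected human HepG2 liver cells dosed 24 h, GAL4 reporter mRNA serves as a baseline marker. Detection by RT-PCR with fluorescent capillary electrophoresis, activity fitted upward relative to DMSO.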

Inconclusive results are not listed. Activity calls are given as the source filed them. How the source made its calls, unless noted: active means hit-call score of the fitted dose curve at least 0.9, where 1 is the maximum; inactive means score below 0.9.

Estrogen receptor (Homo sapiens), sequence (P03372 whole entry, looked up, the tested form may be a part): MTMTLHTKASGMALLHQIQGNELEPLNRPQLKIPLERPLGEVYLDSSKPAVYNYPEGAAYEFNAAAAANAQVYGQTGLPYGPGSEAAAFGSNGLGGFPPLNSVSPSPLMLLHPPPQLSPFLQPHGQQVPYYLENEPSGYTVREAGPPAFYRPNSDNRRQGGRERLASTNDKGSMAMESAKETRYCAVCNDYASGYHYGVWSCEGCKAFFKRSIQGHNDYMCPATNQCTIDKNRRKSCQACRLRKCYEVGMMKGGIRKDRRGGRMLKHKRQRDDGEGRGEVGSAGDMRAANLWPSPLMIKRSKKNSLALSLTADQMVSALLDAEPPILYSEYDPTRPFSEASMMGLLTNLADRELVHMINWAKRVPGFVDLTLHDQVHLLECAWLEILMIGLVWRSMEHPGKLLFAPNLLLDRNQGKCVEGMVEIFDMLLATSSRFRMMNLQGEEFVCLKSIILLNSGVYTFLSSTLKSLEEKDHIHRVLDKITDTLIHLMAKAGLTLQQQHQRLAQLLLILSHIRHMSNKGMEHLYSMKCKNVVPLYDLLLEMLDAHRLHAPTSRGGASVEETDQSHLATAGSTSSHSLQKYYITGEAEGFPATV

As usually defined, the AC50 is the concentration at which the activity in the assay is half-maximal. As for `CCN=c1cc2oc3cc(NCC)c(C)cc3c(-c3ccccc3C(=O)OCC)c-2cc1C`, the AC50 was 7.34 µM (active) in assay [1] and 11.1 µM (active) in [5]. Further, the compound was classed as inactive in assay [2], in assay [3] and in assay [4].

With `O=C(c1ccccc1)c1ccc(O)cc1O`, the call in assay [1], in assay [2], in assay [3], in [6], in assay [5] and in assay [8] was inactive. Further, the outcome in assay [9] was inactive. In assay [7], the AC50 was 1.33 µM (active).

For `Cc1cccc(C)n1`, the compound was classed as inactive in assay [1], in [2], in assay [3], in [4], in assay [5] and in [8]. Further, the result in [9] was inactive.

`COCCOCCC[Si](C)(O[Si](C)(C)C)O[Si](C)(C)C`: the figures for the AC50 in assay [1], in assay [4] and in [5] were 33.4 µM (active), 2.56 µM (active) and 2.99 µM (active), respectively. Moreover, the result in [2], in [3] and in assay [8] was inactive.

For `CC(=O)CCC(C)C`, the outcome in [1], in assay [2], in assay [3], in assay [6], in [7] and in assay [5] was inactive. In addition, in assay [8], the outcome was inactive.

On to `CCCC(=O)OCC(COC(=O)CCC)OC(=O)CCC`, for which the AC50 in [1] was 64 µM (active). Moreover, the call in assay [2], in [3], in assay [4], in [5] and in assay [9] was inactive.
